Pyk2 oligo antag: antagonists of Pyk2 self-association, primary screen, Q293 cells, FERM NanoBiT luminescence, HTS | Protein-tyrosine kinase 2-beta (Homo sapiens), Q14289 | active compounds read low | z-score (the deposit names both 25 µM and 10 µM) | 99,000 compounds, 0.83% hits;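 active = Z-score of -3 or lower, scaled per plate to the spread of control and sample wells; inactive = z-score above -3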;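 note: negative z-score means lost luminescence so less FERM oligomerization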
CYP2C9 activ: human CYP2C9 activators, primary screen, biochemical, luminescence. Cytochrome P450 2C9 (Homo sapiens), P11712. recombinant CYP2C9, luciferin-H conversion; active compounds read high; factor 1 = untreated enzyme, 0 = blocked. activation factor at 5 µM. 96,000 compounds, 1.4% hits. AID 1024, 2008;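 active = activation factor of 2 or more for CYP2C9 at a 5 µM dose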
Target sequence (P11712 whole entry, looked up): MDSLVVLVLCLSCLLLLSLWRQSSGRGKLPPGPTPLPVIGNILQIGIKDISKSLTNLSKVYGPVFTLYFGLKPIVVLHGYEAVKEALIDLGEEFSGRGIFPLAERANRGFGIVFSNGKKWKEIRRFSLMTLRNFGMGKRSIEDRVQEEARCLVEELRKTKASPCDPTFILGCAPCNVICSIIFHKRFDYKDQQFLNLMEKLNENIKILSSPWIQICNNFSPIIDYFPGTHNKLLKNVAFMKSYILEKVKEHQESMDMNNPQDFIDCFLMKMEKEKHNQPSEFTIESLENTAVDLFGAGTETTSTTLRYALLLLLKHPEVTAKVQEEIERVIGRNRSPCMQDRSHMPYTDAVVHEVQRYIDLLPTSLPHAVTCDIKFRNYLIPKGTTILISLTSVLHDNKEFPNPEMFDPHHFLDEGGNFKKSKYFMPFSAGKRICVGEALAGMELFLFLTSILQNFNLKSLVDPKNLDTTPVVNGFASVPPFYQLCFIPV
CYP2C19 inh: blockers of cytochrome P450 2C19 activity – biochemical, luminescence, ADME assay, primary screen. P33261. CYP2C19 Supersomes, luciferin-H EGE luminescence, 30 min. inhibition, % at 5 µM. 96,000 compounds, 21% hits. AID 778, 2007;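 active = CYP2C19 inhibition above a set limit at 5 µM in the primary screen, cut at about 50% in these data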
CYP2C19 act: human CYP2C19 activators, primary screen, biochemical, luminescence. Cytochrome P450 2C19 (Homo sapiens), P33261. recombinant CYP2C19, luciferin-H EGE luminescence; active compounds read high; 0 = fully inhibited enzyme, 1 = untreated enzyme. activation factor at 5 µM. 96,000 tested, under 10 active. AID 1025, 2008;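 active = activation factor of at least 2 at 5 µM in the primary screen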
CYP2C9 inh: blockers of cytochrome P450 2C9 activity – biochemical, luminescence, ADME assay, primary screen; inhibition, % at 5 µM; CYP2C9 Supersomes, luciferin-H conversion; 96,000 compounds, 20% hits; P11712; AID 777, 2007;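 active = blocking of liver enzyme CYP2C9 beyond about 50% at 5 µM, limit read from the data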
Numbers stand for hits; . = inactive; / = no result shown. This is a sample that favours compounds with a hit; in the whole collection about 28% have one here.

SMILES	Pyk2 oligo antag	CYP2C9 activ	CYP2C19 inh	CYP2C19 act	CYP2C9 inh
O=C(c1ccccc1NS(=O)(=O)c1cccs1)N1CCCC1	.	.	.	.	.
COc1ccc(C)cc1NC(=O)C(=O)NNC(=O)c1ccco1	.	.	.	.	.
O=C(C1CCN(S(=O)(=O)c2cccc3cccnc23)CC1)N1CCN(c2ccccc2)CC1	/	.	.	.	.
O=C(Oc1cc(-c2ccccc2)no1)c1cccc(C(F)(F)F)c1	.	.	.	.	.
CC(=O)c1c(C)[nH]c(C(=O)NCc2ccccc2Cl)c1C	.	/	/	/	/
Cc1occc1C(=O)NCCc1ccc(Cl)cc1	.	.	57	.	.
CC(C(=O)OCc1nnc(-c2ccccc2)o1)N1C(=O)c2ccccc2C1=O (stereo not drawn)	.	.	.	.	55.9
O=C1C=C(N2CCN(C3=CC(=O)CCC3)CC2)CCC1	.	.	.	.	.
O=C1CCc2cc(S(=O)(=O)NC(Cc3ccccc3)C(=O)NCCC3=CCCCC3)ccc2N1 (stereo not drawn)	/	.	68	.	61
CCOC(=O)c1[nH]c2ccc(OC)cc2c1NC(=O)c1cccc(OC)c1	.	.	52	.	.
COCCn1nnnc1CN1C2CCCC1CC(NC(C)=O)C2 (stereo not drawn)	.	.	.	.	.
CCCN(c1nc(C)cc(OC)n1)S(=O)(=O)c1ccccc1	.	/	/	/	/
Cn1ccnc1C(O)c1ccco1 (stereo not drawn)	.	.	.	.	.
Cc1cccc2cc(COC(=O)c3ccccn3)c(=O)[nH]c12	.	.	.	.	.
CN(CC(=O)Nc1cccnc1)S(=O)(=O)c1cc(Cl)ccc1Cl	.	.	80.1	.	.
CN(C)c1cc2c(c(N(C)C)c1)C(=O)c1ccccc1C2=O	.	.	.	.	.
COc1ccc(-c2oc3ncn(CCN4CCOCC4)c(=N)c3c2-c2ccc(OC)cc2)cc1	.	.	63	.	.
Cc1cc2c(cc(C(=O)OC(C(=O)NCc3ccco3)C(C)C)n2C)o1 (stereo not drawn)	.	.	65.6	.	.
COC(=O)CCCc1nc2ccccc2s1	.	.	.	.	.
COCC(C)n1c(C)cc(C(=O)CSc2ccc(NC(C)=O)cc2)c1C (stereo not drawn)	.	.	81	.	.
CCOc1ccccc1N1C(=O)CC(N(O)c2ccccc2)C1=O (stereo not drawn)	/	.	93.1	.	.
Cc1cnc(C(=O)Nc2ccc(N3CCN(C(=O)OC(C)(C)C)CC3)cc2)cn1	.	.	.	.	.
COCCN1CN(S(=O)(=O)c2ccccc2)c2nc3ccccc3nc21	.	.	83.3	.	63.3
CS(=O)(=O)C1=C(O)C(=O)N(c2ccccc2)C1c1ccccc1 (stereo not drawn)	.	.	51	.	.
COc1cccc(CN(C)C(=O)c2ccc(S(=O)(=O)N3CCCC3)cc2)c1OC	.	.	.	.	.
SMILES	Pyk2 oligo antag	CYP2C9 activ	CYP2C19 inh	CYP2C19 act	CYP2C9 inh
COc1ccc(OC)c(NC(=O)Nc2ccc(Cl)cc2)c1	.	.	.	.	.
Cc1cccc(N(CC(=O)NC2CCCC2)C(=O)c2c(C)noc2C)c1	.	.	.	.	.
O=C1CCCc2ccccc2N1Cc1ccc(Cl)cc1	.	.	91	.	68
O=C(Nc1cccc(Cl)c1)N1CCCC1	.	.	.	.	.
COc1ccc(C(=O)N2CCCC(c3nc(-c4cccs4)no3)C2)cc1OC (stereo not drawn)	.	.	54.6	.	.
COc1ccc(-c2c3c(nc4sc(C(=O)Nc5cc(C)on5)c(N)c24)CCC3)cc1	.	.	.	.	51
Cc1cccc(C)c1NC(=O)C(c1cccs1)N(Cc1ccco1)C(=O)Cn1nnc2ccccc21 (stereo not drawn)	.	.	.	.	.
CC(C)(C)C(=O)NNC(=O)CCCOc1ccc(Cl)cc1Cl	.	.	.	.	.
COc1ccc(C(OC(=O)c2ccco2)C(=O)NCC2CCCO2)cc1 (stereo not drawn)	.	.	.	.	.
CCC(OC(=O)c1nsc(Cl)c1Cl)C(=O)NCc1ccco1 (stereo not drawn)	.	.	59.3	.	57.2
O=C(CC1CCCCC1)N1CCN(c2ccccn2)CC1	.	.	53.7	.	61.5
Cc1cc(=O)[nH]c2ccc(Cl)cc12	.	.	.	.	.
O=C(CCC1CCCCC1)Nc1c2c(nn1-c1ccc(F)cc1)CS(=O)C2 (stereo not drawn)	.	.	98	.	.

Compound activity deposited in PubChem BioAssay by Sanford-Burnham Center for Chemical Genomics.
